BAZ2B inh: qHTS Assay for Inhibitors of BAZ2B. Bromodomain adjacent to zinc finger domain protein 2B (Homo sapiens), Q9UIF8. AlphaScreen BAZ2B-H3K14Ac peptide displacement. Potency, µM (highest dose often 114 µM), hits mostly inhibitors. actives 4.4% (n = 360,000); further: nearly all actives have a fitted effect of over 60% in size
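AlphaScreen luminescence quantifies BAZ2B engagement of H3K14Ac peptide; the protein and biotinylated peptide are both at 50 nM final, buffer PBS pH 7.4 with 0.01% Tween-20, all steps at room temperature.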
HP1b binding inh: HTS for Inhibitors of HP1-beta Chromodomain Interactions with Methylated Histone Tails; AlphaScreen HP1-beta / biotin-H3K9me3 peptide binding; Potency, µM (series often up to 114 µM), actives largely listed as inhibitors; actives 0.56% (n = 390,000); further: nearly all actives have a fitted effect of over 70% in size
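AlphaScreen: HP1-beta (50 nM) preformed 30 min with biotin-H3(1-18)K9me3 peptide (50 nM) in PBS pH 7.4, 0.01% Tween-20. Compound added for 30 min at RT, then streptavidin donor/nickel chelate acceptor beads (10 ug/mL) for 30 min.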
TDP1 block: qHTS Assay for Inhibitors of Tyrosyl-DNA Phosphodiesterase (TDP1); Tyrosyl-DNA phosphodiesterase 1 (Homo sapiens), Q9NUW8; recombinant TDP1, AlphaScreen DNA substrate cleavage; Potency, µM (highest dose often 130 µM), actives largely listed as inhibitors; actives 0.28% (n = 350,000); AID 485290, 2010; further: nearly all actives have a fitted effect of over 40% in size
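Recombinant E. coli-expressed Tdp1 (1 nM) preincubated with compound 15 min at RT, then 5'-biotin/3'-phosphotyrosine-FITC DNA substrate (15 nM) added for 5 min. AlphaScreen beads (10 ug/ml) added, 10 min RT; tyrosine-FITC cleavage read as signal loss.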
JMJD2A Tudor inh: qHTS Assay for Inhibitors of JMJD2A-Tudor Domain; Lysine-specific demethylase 4A (Homo sapiens), O75164; AlphaScreen JMJD2A-Tudor / H3K4me3 peptide binding; Potency, µM (series often up to 114 µM), hits mostly inhibitors; actives 4.4% (n = 390,000); further: nearly all actives have a fitted effect of over 50% in size
G9a inh: qHTS Assay for Inhibitors of Histone Lysine Methyltransferase G9a; Histone-lysine N-methyltransferase EHMT2 (Homo sapiens), Q96KQ7; G9a H3K9 monomethylation, AlphaScreen, 2 h; Potency, µM (series often up to 102 µM), hits mostly inhibitors; actives 8.8% (n = 350,000); AID 504332, 2011; further: nearly all actives have a fitted effect of over 75% in size
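Compounds were preincubated with 20 nM G9a for 15 min, after which biotinylated H3K9 peptide (500 nM) and SAM (20 uM) started a 2 h room-temperature reaction. Monomethylated product was quantified by antibody-based AlphaScreen chemiluminescence.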
Sfp PPTase inh: qHTS Assay for Inhibitors of Bacillus subtilis Sfp phosphopantetheinyl transferase (PPTase) | 4'-phosphopantetheinyl transferase ffp (Bacillus subtilis), Q9F4F7 | Biochemical Sfp PPTase activity, qHTS | Potency, µM, most hits filed as inhibitors | actives 3.5% (n = 310,000) | AID 1490, 2009;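 further: the enzyme is Sfp with the accession as filed and its product quenches rhodamine fluorescence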
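Fluorescence-quenching assay: 15 nM Sfp-PPTase preincubated 15 min at room temperature with compound, then 5 uM rhodamine-CoA and 12.5 uM BHQ-2-labelled YbbR peptide added. Fluorescence (ex 525/em 598 nm) read at start and after 30 min; difference gives rate.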
Numbers stand for hits; ! = not confirmed by another sample; [ ] = dose if it differs, or a comment. An excerpt weighted towards active compounds, which were near 12% of everything screened. The call rests on the fitted dose curve; in most records, active means well fitted curve in the direction sought with a large enough effect; inconclusive means small, poorly fitted or top-dose-only effect, or another doubt; inactive means no such curve, though single readings can be large; an effect the other way counts as inactive or inconclusive.

Screening CC(C)=CCOc1ccc([C@@H]2COc3c(ccc4c3C=CC(C)(C)O4)C2)c(O)c1 returned HP1b binding inh inactive and JMJD2A Tudor inh inactive.
For O=C(CCCOc1ccc(Cl)cc1Cl)Nc1cccnc1 the results were BAZ2B inh inactive, HP1b binding inh inactive, TDP1 block inactive, JMJD2A Tudor inh inactive, G9a inh 45µM and Sfp PPTase inh inactive.
Oc1ccccc1/C=N/Nc1nn[nH]n1 was read as BAZ2B inh 45µM, HP1b binding inh inactive, TDP1 block inactive, JMJD2A Tudor inh 56µM, G9a inh 40µM and Sfp PPTase inh inactive.
For O=C(CCN1C(=O)/C(=C\c2ccccc2Cl)SC1=S)Nc1cccnc1 the results were BAZ2B inh inconclusive, HP1b binding inh inactive, TDP1 block inactive, JMJD2A Tudor inh inconclusive, G9a inh inactive and Sfp PPTase inh inactive.
Screening COc1ccc(CN2CCCCCC2)cc1Br returned BAZ2B inh inconclusive, HP1b binding inh inconclusive, JMJD2A Tudor inh 3.55µM, G9a inh 31.6µM and Sfp PPTase inh inactive.
For CCN(CC)C(=O)CSC1=C(C#N)C(c2cccs2)C=C(C)N1 (centres undefined) the results were BAZ2B inh inactive, HP1b binding inh inactive, TDP1 block inactive, JMJD2A Tudor inh 56µM, G9a inh 10µM and Sfp PPTase inh 50µM.
Cc1ccc(NC(=O)Cn2cnc3c(oc4ccccc43)c2=O)cc1Cl was read as BAZ2B inh inconclusive, HP1b binding inh inactive, TDP1 block inactive, JMJD2A Tudor inh inactive and G9a inh inconclusive.
CC[C@H](C)[C@H](NC(=O)CNC(=O)[C@H](CCCNC(=N)N)NC(=O)CNC(=O)[C@@H](NC(=O)[C@H](Cc1ccc(O)cc1)NC(=O)[C@H](Cc1c[nH]c2ccccc12)NC(=O)[C@H](C)NC(=O)[C@@H]1CCCN1C(=O)[C@H](CC(N)=O)NC(=O)[C@@H](NC(=O)[C@H](CC(=O)O)NC(=O)[C@@H]1CCCN1C(=O)[C@@H](N)[C@@H](C)O)[C@@H](C)CC)[C@@H](C)O)C(=O)N[C@@H](CCCNC(=N)N)C(=O)N1CCC[C@H]1C(=O)N[C@H](C(=O)NCC(=O)N[C@@H](CCCNC(=N)N)C(=O)N[C@@H](Cc1ccccc1)C(N)=O)C(C)C was read as TDP1 block inactive and Sfp PPTase inh inactive.
For O=C(COc1ncnc2sccc12)Nc1ccc(F)cc1F the results were BAZ2B inh inactive, HP1b binding inh inactive, TDP1 block inactive, JMJD2A Tudor inh inactive, G9a inh inactive and Sfp PPTase inh inactive.
`COc1ccc(C(C#N)c2cnccn2)cc1OC` (centres undefined) gave BAZ2B inh inactive, HP1b binding inh inactive, TDP1 block inactive, JMJD2A Tudor inh inactive and G9a inh inactive[2.33 µM].
For Cc1ccc(S(=O)(=O)NNC(=S)NCC2CCCO2)cc1 (centres undefined) the results were BAZ2B inh inactive, HP1b binding inh inactive, TDP1 block inactive, JMJD2A Tudor inh inactive, G9a inh 25.1µM and Sfp PPTase inh inactive.
For O=C(N/N=C\c1ccc(Oc2ccccc2)cc1)c1csnn1 the results were BAZ2B inh inactive, HP1b binding inh inactive, JMJD2A Tudor inh inactive, G9a inh 0.89µM and Sfp PPTase inh inactive.
For CC[N+]1=CN(c2ccccc2)C(C)=CC1(C)C the results were BAZ2B inh inactive, HP1b binding inh inactive, TDP1 block inactive, JMJD2A Tudor inh inconclusive, G9a inh 1.78µM and Sfp PPTase inh inactive.
Screening CCC1=NN2C(=N)/C(=C\c3cccn3-c3ccc(C)c(C)c3)C(=O)N=C2S1 returned BAZ2B inh inactive, HP1b binding inh inactive, TDP1 block inactive, JMJD2A Tudor inh inconclusive, G9a inh inactive and Sfp PPTase inh inactive.
O=S(=O)(Nc1cc(O)cc2cccnc12)c1ccc(Br)s1 was read as TDP1 block inactive, JMJD2A Tudor inh inconclusive and Sfp PPTase inh inconclusive.
For CSc1nnc(N2C(=O)C(O)=C(C(=O)c3ccco3)C2c2ccc(F)cc2)s1 (centres undefined) the results were BAZ2B inh inconclusive, HP1b binding inh inactive, TDP1 block inactive, JMJD2A Tudor inh inactive, G9a inh 22µM and Sfp PPTase inh 35µM.
`CC1CCC2(CC1)NC(=S)N(C(C)(C)C)N2` (centres undefined) gave BAZ2B inh inactive, HP1b binding inh inactive, TDP1 block inactive, JMJD2A Tudor inh inconclusive, G9a inh 7.1µM and Sfp PPTase inh 35µM.
Screening CC(C)Oc1ccc(C(=O)NCCCNC(=O)c2cccnc2)cc1 returned BAZ2B inh inactive, HP1b binding inh inactive, TDP1 block inactive, JMJD2A Tudor inh inactive, G9a inh inactive and Sfp PPTase inh inactive.
Screening Cc1c(Cl)cccc1NC(=O)CSc1nc(=O)n(CCCN2CCOCC2)c2c1CCC2 returned BAZ2B inh inactive, HP1b binding inh inactive, TDP1 block inactive, JMJD2A Tudor inh inactive and G9a inh inactive.
COCCNC(=O)Cn1nc(C)c2c(C)n(-c3ccc(C)cc3)nc2c1=O was read as BAZ2B inh inactive, HP1b binding inh inactive, TDP1 block inactive, JMJD2A Tudor inh inactive and G9a inh inactive.
`NNc1ccc(Cl)c(C(=O)O)c1` gave BAZ2B inh inactive, HP1b binding inh inactive, TDP1 block inactive, JMJD2A Tudor inh inactive[11.4 µM], G9a inh 1.26µM and Sfp PPTase inh inactive.
O=C(NNC(=S)Nc1ccccc1)c1cccnc1 was read as BAZ2B inh inactive, HP1b binding inh inactive, TDP1 block inactive, JMJD2A Tudor inh inactive, G9a inh 56µM and Sfp PPTase inh inactive.
`O=c1cnc2ccccc2n1Cc1ccccc1C(F)(F)F` gave BAZ2B inh inactive, HP1b binding inh inactive, TDP1 block 50.1µM, JMJD2A Tudor inh inactive, G9a inh inactive and Sfp PPTase inh inactive.
`Cc1cc(C(F)(F)F)nc(SCC(=O)NC2=NC(=O)C(C)S2)n1` (centres undefined) gave BAZ2B inh inactive, HP1b binding inh inactive, TDP1 block inactive, JMJD2A Tudor inh inactive, G9a inh inconclusive and Sfp PPTase inh inactive.
COC(=O)c1c(NC(=O)Cc2ccc(OC)c(S(=O)(=O)N3CCOCC3)c2)sc(C)c1C was read as BAZ2B inh inactive, HP1b binding inh inactive, TDP1 block inactive, JMJD2A Tudor inh inactive and G9a inh 50µM.

Bioassay records deposited in PubChem by National Center for Advancing Translational Sciences (NCATS).
